Hits are enriched below; roughly 3.1% of the tested compounds scored in any of these assays.
p47phox inh: p47phox/p22phox peptide binding inhibitors, primary screen, biochemical, uHTS, NADPH oxidase regulatory subunit | Neutrophil cytosol factor 1 (Homo sapiens), P14598 | fluorescence polarization, 2 h | inhibition, % at 24.7 µM | hit rate 0.53% among 220,000;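 active = inhibition above about 30%, limit read from the data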
Bim-Mcl-1: inhibitors of Bim peptide binding to Mcl-1, primary screen, biochemical, bead-based flow cytometry, multiplex. Induced myeloid leukemia cell differentiation protein Mcl-1 (Homo sapiens), Q07820. Bim peptide-Mcl-1 binding. inhibition, % at 10 µM. hit rate 0.1% among 190,000; in the data active = inhibition above about 40%
Target sequence (Q07820 whole entry, looked up): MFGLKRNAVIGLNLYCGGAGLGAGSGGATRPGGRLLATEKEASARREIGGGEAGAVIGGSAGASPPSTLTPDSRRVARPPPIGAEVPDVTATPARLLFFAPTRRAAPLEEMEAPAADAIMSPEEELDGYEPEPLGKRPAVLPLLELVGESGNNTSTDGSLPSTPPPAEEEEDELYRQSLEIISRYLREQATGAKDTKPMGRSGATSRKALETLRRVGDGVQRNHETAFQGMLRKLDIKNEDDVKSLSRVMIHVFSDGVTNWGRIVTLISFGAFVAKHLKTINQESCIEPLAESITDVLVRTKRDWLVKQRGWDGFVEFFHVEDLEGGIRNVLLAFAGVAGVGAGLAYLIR
Mcl1-Noxa inh: Mcl-1/Noxa binding inhibitors, primary screen, biochemical, TR-FRET, 1536-well | TR-FRET Mcl-1/Noxa peptide binding, 2 h | inhibition, % at 21.7 µM | Induced myeloid leukemia cell differentiation protein Mcl-1 (Homo sapiens), Q07820 | hit rate 1.5% among 220,000;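 active = compounds that cut the protein-peptide binding signal by more than 50% relative to plate controls in a single-dose test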;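 also: His-tagged Mcl-1 with rhodamine Noxa BH3 peptide and terbium anti-His antibody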
14-3-3 Bad inh: inhibitors of 14-3-3 zeta/Bad binding, primary screen, biochemical, TR-FRET, bovine 14-3-3 zeta | 14-3-3 protein zeta/delta (Bos taurus), P63103 | TR-FRET 14-3-3zeta/Dy647-pBad peptide displacement, 1 h | inhibition, % at 21.7 µM | hit rate 0.71% among 220,000;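 active = inhibition above about 70%, limit read from the data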
Target sequence (P63103 whole entry, looked up): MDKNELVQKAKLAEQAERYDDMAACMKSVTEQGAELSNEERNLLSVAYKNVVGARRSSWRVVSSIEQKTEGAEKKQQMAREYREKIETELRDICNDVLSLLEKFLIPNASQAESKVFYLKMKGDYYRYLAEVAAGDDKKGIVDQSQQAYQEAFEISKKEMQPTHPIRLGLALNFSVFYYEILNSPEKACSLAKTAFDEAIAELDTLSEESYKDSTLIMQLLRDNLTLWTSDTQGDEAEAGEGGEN
Mcl1-Bid inh: Mcl-1/Bid binding inhibitors, primary screen, biochemical, TR-FRET, 1536-well; TR-FRET Mcl-1/Bid-Dy647 peptide binding; inhibition, % at 21.7 µM; hit rate 0.97% among 220,000;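 active = compounds that cut the binding signal by more than half at the single screening dose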;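 also: His-tagged Mcl-1 with europium anti-His antibody binding Bid BH3 peptide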
Hits are given with their value; n = inactive; x = no result given; + = active, no number; [ ] = another dose, or the depositor's remark.

SMILES	p47phox inh	Bim-Mcl-1	Mcl1-Noxa inh	14-3-3 Bad inh	Mcl1-Bid inh
CN1CCN(c2cc(-c3ccccc3)nc3cc(-c4ccc(F)cc4)nn23)CC1	n	n	52	n	n
Cc1cnc(C(=O)OCC(=O)Nc2oc(-c3ccccc3)c(-c3ccccc3)c2C#N)cn1	n	n	54.3	n	n
Clc1cc(Br)ccc1OCCCn1ccnc1	n	n	n	n	n
CCCN1C(=O)/C(=C\C=C2/Sc3ccccc3N2CC)SC1=S	77	n	n	n	n
CC(C)Cc1cc(CN2CCCC(CO)(Cc3cccc(Cl)c3)C2)[nH]n1 (stereo not drawn)	n	n	n	n	n
O=C(CSc1nc(-c2ccccc2)cc(C(F)(F)F)n1)N1CCOCC1	n	n	n	n	77
O=C(CCSc1ccc(Cl)cc1)c1cccs1	n	n	57	n	n
CCn1c(SCC(=O)n2c(C)c(C)c3ccccc32)nnc1-c1ccco1	n	n	n	n	54.4
COc1ccccc1N1CCN(CCCCOc2cccc3ccccc23)CC1	n	n	n	n	n
O=c1c(Cl)c2oc3ccccc3nc-2c2ccccc12	n	n	62	n	n
COc1ccc(-c2csc3ncn(-c4cccc(C)c4)c(=O)c23)cc1OC	n	n	n	n	n
CN(C)c1ccc(/C=N/NC(=O)c2cc(-c3ccc4c(c3)OCO4)n[nH]2)cc1	n	x	59.8	n	n
Cc1ccc(S(=O)(=O)N2CCC(C(=O)NNC(=O)c3ccc(F)cc3)CC2)cc1	n	n	n	n	n
O=C(NC(=O)c1ccc(Cl)cc1)Nc1ccc(-c2cnco2)cc1	n	x	n	78.3	n
CC(C)(C=O)C1=CC(=O)c2ccccc2C1=O	n	n	85	n	n
CC(=O)c1csc(Nc2ccccc2Cl)n1	n	x	n	90	n
C#CCOCCOCCOCCNc1nc(N2CCN(C(=O)[C@H](CCCCN)n3cc([C@@H](N)C(C)CC)nn3)CC2)nc(N2CCN(C(=O)[C@H](CCCCN)n3cc([C@@H](N)CO)nn3)CC2)n1 (stereo partly drawn)	x	n	n	n	88
CCCCCCCCCCCCCCCC(O)C(N)CO (stereo not drawn)	84	n	n	n	66
CCc1nnc(NC(=O)c2ccc(-c3ccc([N+](=O)[O-])cc3Cl)o2)s1	n	n	59.3	n	66.2
CC(Oc1cc(-c2ccccc2)cc2ccccc12)C(=O)N1CCOCC1 (stereo not drawn)	n	n	n	n	n
N#Cc1c(NC(=O)CSc2ncnc3sccc23)oc(-c2ccco2)c1-c1ccco1	n	n	96.9	n	n
CCOC(=O)N1CCN(C(=S)Nc2cc(S(=O)(=O)N3CCOCC3)ccc2Cl)CC1	n	n	n	n	n
CC(=O)Nc1ccc(S(=O)(=O)NC2(C(F)(F)F)C(=O)Nc3c2c(=O)[nH]c(=O)n3Cc2cccnc2)cc1 (stereo not drawn)	n	n	56	n	n
COc1ccc(NC(=O)c2ccc(-c3ccc([N+](=O)[O-])cc3)o2)cc1	n	n	50.6	n	n
Cc1cc(C)c(C)c(OCC(=O)N2CCCCCC2)c1	n	n	n	n	n
SMILES	p47phox inh	Bim-Mcl-1	Mcl1-Noxa inh	14-3-3 Bad inh	Mcl1-Bid inh
CC(=O)Oc1ccccc1N(C(C)=O)S(=O)(=O)c1cccc([N+](=O)[O-])c1	n	n	n	n	n
O=C(O)c1cc([N+](=O)[O-])c(N2CCCC2)c([N+](=O)[O-])c1	n	n	n	n	n
Cn1cccc1CNCc1ccccc1Cl	n	n	n	n	n
Cc1ccc(-c2cc(-c3ccc(C)o3)nc(N)c2C#N)cc1	n	n	n	n	n
Nc1cc2c(cc1[N+](=O)[O-])OCCOCCOCCO2	n	n	n	n	n
Cn1cccc1CNC1CCCCC1	n	n	n	n	n
COc1ccc(-n2c(Cc3cc(=O)[nH]c(=O)[nH]3)nnc2SCC(=O)Nc2ccccc2)cc1	47	n	n	n	n
CCC(=O)NNc1nc2c(Cl)cccc2s1	n	n	n	n	n
Cc1cc(C)c2cc3c(N)c(C(=O)Nc4c(C)[nH]c(=O)[nH]c4=O)sc3nc2c1	n	n	54	n	n
COc1ccc2nc(SCC(=O)C(C)(C)C)[nH]c2c1	n	x	n	n	n
CN(C)S(=O)(=O)c1c(Cl)cccc1Cl	n	n	n	81.0	n
COc1ccc2c(c1)NC(C)(C)C=C2C	n	n	n	n	n
Cc1c(NC(=S)N/C(=N/S(=O)(=O)c2ccc(Cl)cc2)c2ccccc2)c(=O)n(-c2ccccc2)n1C	n	x	n	n	n
O=C(CN1c2cccc3cccc(c23)S1(=O)=O)Nc1ccc(S(=O)(=O)N2CCOCC2)cc1	n	n	n	n	n
Cc1ccc2nc(C)c3c(c2c1)N(c1ccc(F)cc1)CC3	n	x	n	n	n
CCN1C(=O)/C(=C\C=C2/C=CC=CN2CC)SC1=S	n	n	n	n	n
COC(=O)c1ccc(Sc2ccccn2)c([N+](=O)[O-])c1	n	n	n	n	54.8
O=C(C[n+]1cc(-c2ccccc2)n2c1CCC2)N1c2ccccc2Sc2ccccc21	n	n	n	n	89.7
Cc1nc(NCc2ccccn2)c2ccccc2n1	n	n	n	70	n
c1ccc(-n2cccc2CNC2CCCCC2)cc1	n	n	n	70.1	n
COc1ccccc1/C=C(/C(=O)OCC(=O)Nc1ccc(N(C)C)cc1)c1ccccc1	n	n	69.4	n	n
CC(=O)N1C(=O)C2(C(C#N)=C(N)Oc3n[nH]c(-c4ccccn4)c32)c2ccccc21 (stereo not drawn)	151	n	n	n	n
CN1CCN(C2=C(Cl)C(=O)N(C3CCCCC3)C2=O)CC1	n	n	n	n	n
COc1ccc(C2=NN(CN3C(=O)C(=O)c4ccccc43)C(c3ccc(OC)cc3)C2)cc1 (stereo not drawn)	n	n	n	n	n
O=C1/C(=C\c2ccco2)NC(=S)N1c1ccccc1	n	n	58	n	n
CC(N1CCOC1=O)S(=O)(=O)c1ccccc1 (stereo not drawn)	n	n	n	n	n
Cc1cccc(C(=O)NCc2nnc3c4ccccc4c(-c4ccccc4)nn23)c1	n	n	n	n	n
COc1ccc(/C=N\NC(=O)C2=NNC(=O)C2C)cc1 (stereo not drawn)	n	n	n	n	n
O=C(C1=C[C@@H](c2csc3ccccc23)C[C@@H](OCc2ccc(CO)cc2)O1)N1CCN(Cc2ccccc2)CC1	x	n	n	n	n
COC(=O)c1cnc(Oc2ccc(NC(=O)NC(=O)c3ccccc3Cl)cc2)cc1C(F)(F)F	n	x	n	n	n

Screens as filed in PubChem.
